Assay outcomes from PubChem BioAssay.
GLP-1R agonist: agonists of human GLP-1 receptor | P43220 | HEK293 GLP-1R CRE-luciferase, luminescence, 4-6 h; cells express a hypersensitive GLP-1R form | Potency, µM (series often up to 45.6 µM), for the others: at the top dose activation, most hits filed as activators | 380,000 tested, 0.007% active; also: % of control where 0% means no effect
GLP1R cytotox: cytotoxic in the GLP-1 receptor inverse agonist counter-screen | HEK293 cAMP-luciferase reporter cells, luminescence, 24 h | Potency, µM (titrated, usually from 38.3 µM), inactives show at the highest dose activity change, negative = inhibition, usual class: inhibitors | 410,000 tested, 0.13% active;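 also: loss of luciferase light is scored as toxicity; % is scaled to controls: 0 for no effect and ±100 for the full control effect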
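Compound-treated cells are incubated 24 hr at 37 deg C under 5% CO2 after a 12 hour attachment period, then luciferase detection reagent is added and luminescence is measured following 12 min at room temperature; lowered signal indicates toxicity.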
RORgamma inh: inhibitors of mouse ROR gamma transcriptional activity. AID 2551. 310,000 tested, 5.4% active. Potency, µM (top dose mostly 53.6 µM), without a hit: top-dose activity change, negative = inhibition, hits mostly inhibitors. Drosophila S2 Gal4-RORgamma UAS-luciferase reporter, 20 h; also: % is scaled to controls: 0 for no effect and ±100 for the full control effect; nearly all actives have a fitted effect of over 60% in size
Target sequence (P51450 whole entry, looked up, the tested form may be a part): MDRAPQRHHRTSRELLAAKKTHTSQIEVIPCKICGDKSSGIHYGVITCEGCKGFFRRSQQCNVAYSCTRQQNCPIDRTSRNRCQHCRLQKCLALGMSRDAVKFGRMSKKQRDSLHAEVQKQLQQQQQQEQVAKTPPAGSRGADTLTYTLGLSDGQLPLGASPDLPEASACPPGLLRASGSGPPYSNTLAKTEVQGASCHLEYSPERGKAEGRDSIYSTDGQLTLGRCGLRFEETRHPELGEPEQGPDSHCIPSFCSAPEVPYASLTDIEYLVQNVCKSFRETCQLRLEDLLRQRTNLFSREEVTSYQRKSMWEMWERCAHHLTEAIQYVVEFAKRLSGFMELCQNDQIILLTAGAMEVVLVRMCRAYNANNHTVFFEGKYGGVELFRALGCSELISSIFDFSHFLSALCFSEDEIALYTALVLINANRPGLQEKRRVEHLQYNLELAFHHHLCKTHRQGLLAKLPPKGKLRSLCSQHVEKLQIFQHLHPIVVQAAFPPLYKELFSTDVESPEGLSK
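In this cell-based reporter format, copper sulfate (700 uM final) drives Gal4–ROR gamma fusion expression from a metallothionein promoter in Drosophila Schneider cells; compounds preincubated 1 hr, reporter read after 20 hr at ambient temperature.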
VP16 counter: counter-screen for ROR gamma inhibitors: Gal4-VP16 reporter; 310,000 tested, 3.5% active; Potency, µM (highest dose often 53.6 µM), without a hit: at the top dose activity, negative = inhibition, most hits filed as inhibitors; Drosophila S2 Gal4-VP16 UAS-luciferase, luminescence, 20 h;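 also: Gal4-VP16 expression switched on by copper sulfate through the metallothionein promoter; % is scaled to controls: 0 for no effect and ±100 for the full control effect; nearly all actives have a fitted effect of over 50% in size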
GLP-1R inv ag: GLP-1 receptor (human) inverse agonism; Potency, µM (titrated, usually from 38.3 µM), for the others: top-dose activity change, negative = inhibition, usual class: inhibitors; 410,000 tested, 1.6% active; HEK293 GLP-1R CRE-luciferase, luminescence, 24 h; GLP-1R form is constitutively active; also: % is scaled to controls: 0 for no effect and ±100 for the full control effect; nearly all actives have a fitted effect of over 55% in size
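Luminescence readout: a drop in cAMP-driven luciferase signal flags inverse agonism at a constitutively active GLP-1R stably expressed in HEK293. Compound exposure lasted 24 hr at 37 deg C, 5% CO2.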
Numbers without * were called inactive; ? = inconclusive; . = no result given; [ ] = another dose, or the depositor's remark. Hits are enriched below; roughly 5.9% of the tested compounds scored in any of these assays. Calls follow the shape of the dose curve; as a rule, active = well fitted curve in the direction sought with a large enough effect; inconclusive = small, poorly fitted or top-dose-only effect, or another doubt; inactive = no such curve, though single readings can be large; an effect the other way counts as inactive or inconclusive. Potency is read from the fitted curve at half-maximal effect.

SMILES | GLP-1R agonist | GLP1R cytotox | RORgamma inh | VP16 counter | GLP-1R inv ag
CCOc1ccc(CCNC(=O)C2CCCN(c3nnc(C)c4c(C)n(-c5ccccc5)nc34)C2)cc1 (stereo not drawn) | . | -21% | . | . | 12%
CN(C)CCNC(=O)Nc1ccc(Cl)c(Cl)c1 | -14% | -10% | 6% | -3% | 11µM*
O=C(C[n+]1ccccc1)Nc1ccccc1Br | 1% | -13% | 1.3µM* | 2.8µM* | -11%
COc1cc(Cn2c3ccc(NC(=O)CCc4ccccc4)cc3c(=O)n2C)ccc1F | 9% | ? | . | . | 2.2µM*
CS(=O)(=O)NNC(=O)c1cc2cc3ccccc3nc2s1 | -1% | -5% | -11% | -21% | 8%
Cc1ccc(COC(=O)c2[nH]c3c(c2C)C(=O)CC(c2ccc(Cl)cc2)C3)cc1 (stereo not drawn) | . | 0% | . | . | 11%
COc1ccc(NC(=S)NCCc2ccc(Cl)cc2)c(OC)c1 | 4% | ? | 4.5µM* | 11µM* | ?
Cc1ccc(S(=O)(=O)Cc2ccc(C(=O)NCCc3ccc(Cl)cc3)o2)cc1 | -2% | -13% | . | . | 10µM*
CC1(Cc2ccc(C(F)(F)F)o2)C(=O)Nc2ccc(-c3cccc(C(F)(F)F)c3)cc21 (stereo not drawn) | -8% | ? | . | . | 10µM*
Cc1ccc(-c2cc(-c3ccccc3)[nH]c(=S)c2C#N)cc1 | -6% | -4% | ? | ? | -2%
CCc1ccc(OCC(=O)N(Cc2ccc(OC)cc2)C2CCS(=O)(=O)C2)cc1 (stereo not drawn) | . | 7% | . | . | -7%
Cc1cc(C(=O)COC(=O)c2ccccc2O)c(C)n1Cc1cccs1 | -14% | 0% | 3.5µM* | 7.1µM* | 0%
O=C(NCCO)c1ccc2c3n(nc2c1)-c1ccccc1CO3 | -1% | 9% | 4.5µM* | ? | -23%
Cc1cc(C)c2cc(C(=O)N(C)C3CCN(C)CC3)[nH]c2c1 | 9% | 7% | 4% | -2% | 5µM*
Cc1cc(C)c2cc(C(=O)N3CCc4ccccc4C3)[nH]c2c1 | 27% | -22% | 39% | -7% | ?
Cc1ccsc1/C=N/NC(=S)NCCc1ccccc1 | -4% | -5%[0.307 µM] | 1µM* | 6.3µM* | -10%[0.307 µM]
CCC1C(=O)CC2CCN3C(=O)CCC1C23 (stereo not drawn) | . | . | -9% | 3% | .
S=C1Cc2ccccc2C(c2ccc(Cl)cc2)N1 (stereo not drawn) | -1% | 7% | 6.3µM* | 5.6µM* | ?
Clc1ccc(/C=N/NC(=Nc2ccccc2)c2ccccn2)c(Cl)c1 | 3% | 10µM* | 13µM* | ? | 6%
Cc1cc(C)c(S(=O)(=O)ON2C(=O)c3ccccc3C2=O)cc1C | -2% | ? | 14µM* | 16µM* | 5%
CC(Sc1nnc(CN2CCCC2)n1Cc1ccccc1)C(=O)Nc1ccccc1 (stereo not drawn) | 11% | 4% | . | . | 7.9µM*
N#C/C(=C\c1ccco1)c1nc2ccccc2s1 | 7% | 11% | -43% | ? | 12%
O=S(=O)(NCc1ccncc1)c1ccc(F)c(F)c1 | 1% | 1% | . | . | -7%
C=CCc1cccc(CNc2nc3ccccc3n2CC)c1O | 9% | -23% | ? | -14% | 5µM*
CCc1cccc(NC(=S)Nc2ccc(CN3CCOCC3)cc2)c1 | 3% | -25% | 11µM* | 20µM* | ?
SMILES | GLP-1R agonist | GLP1R cytotox | RORgamma inh | VP16 counter | GLP-1R inv ag
CC(NC(=O)CCCN1C(=O)CCn2nc(-c3cn(C)c4ccccc34)cc21)c1ccccc1 (stereo not drawn) | . | -27% | . | . | -26%
CCC(=O)Nc1cnc(NC(=O)c2cccc(F)c2)cc1C | -10% | -8% | ? | ? | ?
CCOC(=O)N/N=C1/C[C@@H](O)[C@@H](O)[C@@H]2[C@@H]3C(=O)N(Cc4ccc5c(c4)OCO5)C(=O)[C@H]3CC[C@@H]12 | . | . | -7%[10 µM] | 1%[10 µM] | .
CC12CC3(C)CC(C)(C1)CC(NC(=O)N1CCCC1)(C2)C3 | -5% | -22% | ? | 0% | 10µM*
COc1ccc(C)cc1NC(=O)C(Cc1ccccc1)NS(=O)(=O)c1ccc(Br)s1 (stereo not drawn) | . | -18% | . | . | ?
COc1ccc(/C=C/C(=O)Oc2cccc(/C=N/NC(=O)c3cccc(F)c3)c2)cc1 | -29% | ? | ? | ? | ?
